These results are taken from PubChem BioAssay (NCI).

SMILES strings stand for the structures. The panel holds about 79,000 compounds, 15% with a hit somewhere; the sample as a whole holds those more often. Unmarked numbers belong to inactive results. Activity calls are given as the source filed them. Cut-off read from the data, not from the text of the source: active = growth inhibition above about 70%; inactive = the rest.

The nature of test [1]: NCI Yeast Anticancer Drug Screen. Data for the rad50 strain (AID 155).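 Note: 0% = growth of vehicle-only cultures of the same strain.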 The following applies: S. cerevisiae rad50 strain growth inhibition, stronger effect = higher value. The gist of the method: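 Readout: growth inhibition relative to vehicle-treated cultures. Compound exposure was carried out in a genetically defined yeast strain deficient in DNA damage repair.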
The nature of test [2]: NCI Yeast Anticancer Drug Screen. Data for the mec2-1 strain (AID 157). The following applies: S. cerevisiae mec2-1 strain, stronger effect = higher value. In short, it runs like this: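 Mutant yeast (mec2-1) grown with compound; growth inhibition relative to vehicle control reported.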
Test [3] can be described thus: NCI Yeast Anticancer Drug Screen. Data for the sgs1 mgt1 strain (AID 161).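 Note: 0% = growth of cultures given vehicle only.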 To be noted: S. cerevisiae sgs1 mgt1 strain, stronger effect = higher value. In short, it runs like this:
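Growth of a repair-deficient yeast mutant was monitored after compound treatment and expressed as inhibition relative to vehicle-treated cultures.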

A short description of test [4]: NCI Yeast Anticancer Drug Screen. Data for the cln2 rad14 strain (AID 165).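 Note: 0% = growth equal to vehicle treated cultures.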 The following applies: S. cerevisiae cln2 rad14 strain, stronger effect = higher value. In short, it runs like this:
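Readout is yeast growth inhibition versus vehicle-treated controls, using a strain with cln2 and rad14 alterations exposed to compound.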

A short description of test [5]: NCI Yeast Anticancer Drug Screen. Data for the bub3 strain (AID 167). The following applies: S. cerevisiae bub3 mutant strain, stronger effect = higher value. In short, it runs like this: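 Readout: yeast growth inhibition, expressed relative to vehicle-only wells. The test organism is a mutant strain from a panel with lesions in DNA repair or checkpoint genes.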
Test [6] is described as follows: NCI Yeast Anticancer Drug Screen. Data for the mlh1 rad18 strain (AID 175). The following applies: S. cerevisiae mlh1 rad18 strain growth inhibition, stronger effect = higher value. In short, it runs like this: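 Genetically defined yeast (DNA repair-deficient) exposed to compounds; growth inhibition determined relative to vehicle.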
The mark [7] stands for this setting: at 5.0 µM (retest, dose inferred, filed as 0.5).
[8] abbreviates: at 50.0 µM (retest, dose inferred, filed as 5.0).

With `Nc1ccc2nc(N)sc2c1`, the growth inhibition is -5% in test [1] (setting [7]); 8% in test [1] (setting [8]); 20.1% in test [1] (at 50.0 µM); -6% in test [2] (setting [7]); 2% in test [2] (setting [8]); -3.75% in test [2] (at 50.0 µM). The growth inhibition in test [3] (setting [7]) is 0%; in test [3] (setting [8]), -47%; in test [3] (at 50.0 µM), 18.5%; in test [4] (setting [7]) it was 0%; in test [4] (setting [8]) it was 2%; in test [4] (at 50.0 µM), 42.9%. Also, the growth inhibition in test [5] (setting [7]) is -2%; in test [5] (setting [8]) it was 90% (active); in test [5] (at 50.0 µM), -15.2%; in test [6] (setting [7]), -4%; in test [6] (setting [8]), 4%; in test [6] (at 50.0 µM), -6.65%.
On to `[Cu+2].[NH-]c1ccccc1O.[NH-]c1ccccc1[OH2+]`, for which the growth inhibition in test [1] (setting [7]) was 7%; in test [1] (setting [8]) it was 69%; in test [1] (at 50.0 µM) it was 50.6%; in test [2] (setting [7]) it was 20%; in test [2] (setting [8]), 80% (active); in test [2] (at 50.0 µM), 46.6%. Also, the growth inhibition is 15% in test [3] (setting [7]); 67% in test [3] (setting [8]); 60.4% in test [3] (at 50.0 µM); 11% in test [4] (setting [7]); 59% in test [4] (setting [8]); 35.8% in test [4] (at 50.0 µM). In addition, the growth inhibition in test [5] (setting [7]) was 45%; in test [5] (setting [8]) it was 67%; in test [5] (at 50.0 µM) it was 75.8% (active); in test [6] (setting [7]) it was 28%; in test [6] (setting [8]), 82% (active); in test [6] (at 50.0 µM), 75.6% (active).
As to `O=C1CCCC1C(=O)OC1CCCC1` (stereo not given), the growth inhibition is 42% in test [1] (setting [7]); 13% in test [1] (setting [8]); -7.55% in test [1] (at 50.0 µM); 13% in test [2] (setting [7]); 4% in test [2] (setting [8]); -15% in test [2] (at 50.0 µM). In addition, the growth inhibition in test [3] (setting [7]) is 7%; in test [3] (setting [8]) it was 2%; in test [3] (at 50.0 µM) it was -18.6%; in test [4] (setting [7]), 14%; in test [4] (setting [8]), 3%; in test [4] (at 50.0 µM) it was 48.5%. Besides, the growth inhibition is 24% in test [5] (setting [7]); 0% in test [5] (setting [8]); -19.3% in test [5] (at 50.0 µM); 14% in test [6] (setting [7]); 0% in test [6] (setting [8]); -11.4% in test [6] (at 50.0 µM).
Consider `CC(CN(C)C)C(/C=C/c1ccccc1)=N\NC(=O)c1ccccc1` (stereo not given), for which the growth inhibition in test [1] (setting [7]) is -14%; in test [1] (setting [8]), 3%; in test [1] (at 50.0 µM) it was 3.15%; in test [2] (setting [7]), -7%; in test [2] (setting [8]) it was -7%; in test [2] (at 50.0 µM), 13.1%. Besides, the growth inhibition in test [3] (setting [7]) is -4%; in test [3] (setting [8]) it was 3%; in test [3] (at 50.0 µM), 3.05%; in test [4] (setting [7]), -11%; in test [4] (setting [8]), -4%; in test [4] (at 50.0 µM), 3.15%. Besides, the growth inhibition in test [5] (setting [7]) was -3%; in test [5] (setting [8]), -11%; in test [5] (at 50.0 µM), -18.4%; in test [6] (setting [7]) it was 2%; in test [6] (setting [8]), 11%; in test [6] (at 50.0 µM), -3.6%.
Consider `CC(=O)CC(=O)OCc1ccccc1`, for which the growth inhibition in test [1] (setting [7]) was 12%; in test [1] (setting [8]) it was 97% (active); in test [1] (at 50.0 µM), 94.5% (active); in test [2] (setting [7]), 4%; in test [2] (setting [8]), 98% (active); in test [2] (at 50.0 µM), 97.2% (active). Also, the growth inhibition in test [3] (setting [7]) is 1%; in test [3] (setting [8]), 96% (active); in test [3] (at 50.0 µM) it was 98% (active); in test [4] (setting [7]), 4%; in test [4] (setting [8]) it was 89% (active); in test [4] (at 50.0 µM) it was 87.2% (active). Moreover, the growth inhibition in test [5] (setting [7]) is 8%; in test [5] (setting [8]), 98% (active); in test [5] (at 50.0 µM) it was 96% (active); in test [6] (setting [7]), 14%; in test [6] (setting [8]), 98% (active); in test [6] (at 50.0 µM), 97.7% (active).
As to `O=C1CSc2ccccc2-n2cccc21`, the growth inhibition was 5% in test [1] (setting [7]); 6% in test [1] (setting [8]); 9.55% in test [1] (at 50.0 µM); 11% in test [2] (setting [7]); 8% in test [2] (setting [8]); 3.35% in test [2] (at 50.0 µM). Further, the growth inhibition in test [3] (setting [7]) was 6%; in test [3] (setting [8]), -4%; in test [3] (at 50.0 µM) it was 61.5%; in test [4] (setting [7]), 32%; in test [4] (setting [8]) it was 30%; in test [4] (at 50.0 µM), -1.1%. For the same compound, the growth inhibition in test [5] (setting [7]) is 77% (active); in test [5] (setting [8]) it was 77% (active); in test [5] (at 50.0 µM) it was -11.2%; in test [6] (setting [7]) it was 5%; in test [6] (setting [8]) it was 15%; in test [6] (at 50.0 µM), 1.95%.
As for `C[Si](C)(C)CN1C(=O)c2ccccc2C1(O)c1ccccc1` (stereo not given), the growth inhibition in test [1] (setting [7]) is -2%; in test [1] (setting [8]) it was 69%; in test [1] (at 50.0 µM), 69.8%; in test [2] (setting [7]), -1%; in test [2] (setting [8]) it was 66%; in test [2] (at 50.0 µM) it was 35.8%. For the same compound, the growth inhibition is -4% in test [3] (setting [7]); 74% (active) in test [3] (setting [8]); 47.5% in test [3] (at 50.0 µM); -1% in test [4] (setting [7]); 29% in test [4] (setting [8]); 42.5% in test [4] (at 50.0 µM). In addition, the growth inhibition is -3% in test [5] (setting [7]); 33% in test [5] (setting [8]); 4.2% in test [5] (at 50.0 µM); -1% in test [6] (setting [7]); 69% in test [6] (setting [8]); 71.2% (active) in test [6] (at 50.0 µM).
Turning to `N#Cc1cn(-c2c3ccccc3nc3ccccc23)c(=O)[nH]c1=O`, the growth inhibition in test [1] (setting [7]) was 16%; in test [1] (setting [8]), 67%; in test [1] (at 50.0 µM), 58.4%; in test [2] (setting [7]), -9%; in test [2] (setting [8]), 52%; in test [2] (at 50.0 µM) it was 39.9%. The growth inhibition was 3% in test [3] (setting [7]); 30% in test [3] (setting [8]); 49.6% in test [3] (at 50.0 µM); 21% in test [4] (setting [7]); 70% (active) in test [4] (setting [8]); 48.3% in test [4] (at 50.0 µM). The growth inhibition in test [5] (setting [7]) is 15%; in test [5] (setting [8]), 59%; in test [5] (at 50.0 µM), 21.8%; in test [6] (setting [7]), 14%; in test [6] (setting [8]) it was 77% (active); in test [6] (at 50.0 µM), 76.2% (active).
For `N#Cc1ccc2nc3ccc(N)cc3nc2c1`, the growth inhibition in test [1] (setting [7]) was -22%; in test [1] (setting [8]), 96% (active); in test [1] (at 50.0 µM) it was 79.2% (active); in test [2] (setting [7]) it was 4%; in test [2] (setting [8]) it was 76% (active); in test [2] (at 50.0 µM), 39.1%. For the same compound, the growth inhibition in test [3] (setting [7]) was -18%; in test [3] (setting [8]), 86% (active); in test [3] (at 50.0 µM), 20.1%; in test [4] (setting [7]), -6%; in test [4] (setting [8]), 82% (active); in test [4] (at 50.0 µM) it was 10.6%. The growth inhibition in test [5] (setting [7]) was -13%; in test [5] (setting [8]), 82% (active); in test [5] (at 50.0 µM) it was 43.3%; in test [6] (setting [7]), -5%; in test [6] (setting [8]) it was 96% (active); in test [6] (at 50.0 µM), 48%.
In the case of `Cc1ccc2cc3ccccc3c(-c3ccccc3)c2c1`, the growth inhibition in test [1] (setting [7]) was 5%; in test [1] (setting [8]) it was -3%; in test [1] (at 50.0 µM), 10.6%; in test [2] (setting [7]), -13%; in test [2] (setting [8]), -29%; in test [2] (at 50.0 µM), 12.9%. Moreover, the growth inhibition in test [3] (setting [7]) is 6%; in test [3] (setting [8]) it was -61%; in test [3] (at 50.0 µM), -9.35%; in test [4] (setting [7]) it was 5%; in test [4] (setting [8]) it was -16%; in test [4] (at 50.0 µM) it was 37%. Besides, the growth inhibition in test [5] (setting [7]) is -11%; in test [5] (setting [8]) it was -12%; in test [5] (at 50.0 µM), -1.15%; in test [6] (setting [7]), -2%; in test [6] (setting [8]), 0%; in test [6] (at 50.0 µM) it was -5.65%.
